The values below come from PubChem BioAssay (NCI).

Compounds without any hit were thinned out: in the full panel of roughly 79,000, 15% have a hit. A number with no mark means an inactive call. Active and inactive are the calls of the source. Cut-off read from the data, not from the text of the source: active = growth inhibition above about 70%; inactive = the rest.

This assay can be described thus: NCI Yeast Anticancer Drug Screen. Data for the sgs1 mgt1 strain (AID 161).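 Note: 0% = growth of cultures given vehicle only.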 Particulars: S. cerevisiae sgs1 mgt1 strain, at 50.0 µM, hits give high values. The gist of the method:
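Genetically altered yeast, compound exposure, growth inhibition relative to vehicle.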
Regarding `O=[n+]1c2c(n([O-])c3ccc4ccccc4c31)-c1cccc3cccc-2c13`, the growth inhibition was 11.1%.

As to `COc1ccc(C(=O)Cc2ccc(Cl)cc2)cc1OC`, the growth inhibition is 10.5%. As for `CCN(CC)CCC(=O)c1ccc(Oc2ccc(C)cc2)cc1`, the growth inhibition was 58%. As for `BrC(Br)=C1C(=C(Br)Br)C(Br)C1Br` (stereo unspecified), the growth inhibition is 83.8% (active).

In the case of `O=C(O)C(Cc1cc(I)c(O)c(I)c1)c1ccccc1` (stereo unspecified), the growth inhibition was 16.8%.

On to `CC1(C)OC2C(COC(c3ccccc3)(c3ccccc3)c3ccccc3)OC(n3ccc(=O)[nH]c3=O)C2O1` (stereo unspecified), for which the growth inhibition is 75.3% (active). As to `Clc1ccc(C2=CCN3CC=C(c4ccc(Cl)cc4)C23)cc1`, the growth inhibition was 100% (active). `Nc1ccc([N+](=O)[O-])cc1Nc1c2ccccc2nc2ccccc12`: the growth inhibition is 40%. For the molecule `COc1c2c3c(ccnc3c3ccccc13)C(=O)N2C`, the growth inhibition is 77.7% (active). Under `O=C1/C(=C/c2ccc([N+](=O)[O-])cc2)CNC/C1=C\c1ccc([N+](=O)[O-])cc1` stands 85.5% (active); under `Clc1ccc(-c2nnn3ccccc23)cc1`, 95.8% (active); under `O=Cc1ccc([N+](=O)[O-])o1`, 99.6% (active).

In the case of `CN(C)Cc1cc(C(C)(C)C)cc(C2CCCCC2)c1O`, the growth inhibition is 74.3% (active). `COc1ccc2c(c1)CN([C@@H](C)[C@H]1CC[C@H]3[C@@H]4CC[C@H]5C[C@@H](O)CC[C@]5(C)[C@H]4CC[C@]13C)CO2`: the growth inhibition is 99.2% (active).

As for `FC(F)(F)c1ccc(NC(=S)SCc2ccc3c(c2)OCO3)cc1`, the growth inhibition is 93.3% (active). As to `Nc1cc(F)c2c(c1F)C(=O)c1cc(F)ccc1-2`, the growth inhibition was 55.4%.
